Data from PubChem BioAssay AID2284355 (EPA ToxCast).
Results filed as inconclusive are left out. Activity calls are given as the source filed them. How the source made its calls: active means hit-call score of the fitted dose curve at least 0.9, where 1 is the maximum; inconclusive means response in the unintended direction; inactive means score below 0.9.

These compounds were tested on rainbow trout Retinoid X Receptor beta (RXRb) (assay: ATG_rtRXRb_EcoTox2: Attagene TRANS-FACTORIAL EcoTox-2 HepG2 Assay for rainbow trout Retinoid X Receptor beta (RXRb)).
Protocol: ATG_EcoTox2 is a cell-based, multiplexed assay created by modifying the existing Attagene TRANS-FACTORIAL system to include a panel of nuclear receptors from some or all the following species: human (Homo sapiens), african clawed frog (Xenopus laevis), rainbow trout (Oncorhynchus mykiss), japanese medaka (Oryzias latipes), and zebrafish (Danio rerio). The ECOTOX2-FACTORIAL format uses HepG2, a human liver cell line, with measurements taken at 24 hours after chemical dosing in a 24-well plate. ATG_rtRXRb_EcoTox2 is one of 29 assay components calculated in the ATG_EcoTox2 assay. It is designed to make measurements of mRNA induction, a form of inducible reporter, as detected with fluorescence intensity signals by Reverse transcription polymerase chain reaction (RT-PCR) and Capillary electrophoresis technology.The assay endpoint ATG_rtRXRb_EcoTox2 was analyzed in the positive analysis fitting direction relative to DMSO as the negative control and baseline of activity. Using a type of inducible reporter, measures of mRNA for gain-of-signal activity can be used to understand the reporter gene at the transcription factor-level as they relate to the gene RXRb. Furthermore, this assay endpoint can be referred to as a primary readout, because this assay has produced multiple assay endpoints where this one serves a reporter gene function. […]

SMILES	AC50
[Cl][Sn]([c]1ccccc1)([c]1ccccc1)[c]1ccccc1	119 nM (active)
